# POLB inh = qHTS Assay for Inhibitors of DNA Polymerase Beta; 1.3% of 340,000 active; Potency, µM (series often up to 114 µM), hits mostly inhibitors; Pol beta primer extension/strand displacement, fluorescence kinetic
#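 Human Pol beta at 10 nM; strand-displacement substrate 50 nM final. Compound exposure 15 min at room temperature before start, reaction 10 min at room temperature.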
# Pol kappa inh = qHTS for Inhibitors of Polymerase Kappa; 0.53% of 400,000 active; AID 588579, 2011; DNA polymerase kappa (Homo sapiens), Q9UBT6; purified Pol kappa, fluorescent DNA synthesis assay, 10 min; Potency, µM (doses to about 107 µM), actives largely listed as inhibitors
#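 Kinetic fluorescence readout at 0 and 10 min followed reaction start with substrate at 50 nM final. Beforehand, enzyme (10 nM Pol kappa) stood 15 min with compound at room temperature; buffer-only wells were negative controls.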
# WRN inhibitor = qHTS for Inhibitors of WRN Helicase; 0.46% of 360,000 active; Bifunctional 3'-5' exonuclease/ATP-dependent helicase WRN (Homo sapiens), Q14191; Potency, µM (series often up to 114 µM), hits mostly inhibitors; WRN helicase unwinding, fluorescent forked duplex, kinetic; further: nearly all actives have a fitted effect of over 55% in size
#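 Fluorescence dequenching readout, ex 525 nm/em 598 nm, kinetic mode: forked duplex DNA (100 nM final) with adjacent fluorophore and quencher unwound by WRN (20 nM final) with 2 mM ATP. Compound preincubation 15 min, room temperature.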
# POLH inh = qHTS for Inhibitors of Polymerase Eta. 1.2% of 390,000 active. Potency, µM (highest dose often 114 µM), actives largely listed as inhibitors. AID 588591, 2011. recombinant Pol eta, fluorescent DNA replication assay
#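 Fluorescent replication assay: 50 nM final substrate added after a 15 min room-temperature compound preincubation with 10 nM enzyme. Signal taken at 0 min and again at 10 min.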
# POLI inh = qHTS for Inhibitors of Polymerase Iota. Pol iota fluorescent replication assay, 10 min. Potency, µM (highest dose often 115 µM), most hits filed as inhibitors. 1% of 390,000 active. AID 588590, 2011
#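 Pol iota at 10 nM preincubated 15 min with compounds at room temperature; reaction started with fluorescent substrate, 50 nM final. Fluorescence read kinetically at 0 and 10 min; buffer-only wells as negative control.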
# FEN1 inhibitor = qHTS Assay for the Inhibitors of Human Flap endonuclease 1 (FEN1); Recombinant FEN1 flap cleavage, fluorescence, 15 min; P39748; Potency, µM (titrated, usually from 114 µM), usual class: inhibitors; 0.35% of 390,000 active; further: nearly all actives have a fitted effect of over 65% in size
#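 Compounds are tested as a concentration series against 10 nM FEN1; after a 15 min room-temperature preincubation, 50 nM substrate starts cleavage, with plate reads at 0 and 15 min. Normalized responses are fitted by a Hill equation.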
# A number is an active result; . = inactive; ? = inconclusive; / = no result given; [ ] = dose if it differs, or a comment. Shown are actives, neighbours in structure and some others; about 2.4% of the full set was active somewhere. The call rests on the fitted dose curve; in most records, active means well fitted curve in the direction sought with a large enough effect; inconclusive means small, poorly fitted or top-dose-only effect, or another doubt; inactive means no such curve, though single readings can be large; an effect the other way counts as inactive or inconclusive.
SMILES,POLB inh,Pol kappa inh,WRN inhibitor,POLH inh,POLI inh,FEN1 inhibitor
COc1ccc(/C=C2\CCn3c2nc2cc(C(=O)O)ccc2c3=O)cc1OC,.,.,?,.,.,.
O=c1c2cc(F)ccc2sn1-c1ccccc1,/,.,.,.,.,79µM
CC(=O)N(Cc1cccnc1)c1nc2c(C)cccc2s1,.,.,/,.,.,.
O=C(Nc1ccc(F)cc1)C(=O)C1C(=O)Nc2ccccc21 (configuration not stated),.,.,.,.,89.1µM,.
Cc1ccc(CNC(=O)c2c[nH]c3ccc(S(=O)(=O)Nc4ccc(C(C)C)cc4)cc3c2=O)cc1,.,.,/,79µM,?,.
Nc1[nH]c(C(=O)c2ccccc2)c(-c2cccnc2)c1C(=O)NC1CCCCC1,/,/,.,/,/,/
CCNC(=O)C1(C)CCCN(C(=O)c2cc(-c3ccccc3)cs2)C1 (configuration not stated),/,/,.,/,/,/
N=c1oc2cc(O)ccc2cc1C(=O)Nc1ccc(Cl)cc1,.,.,.,79µM,.,.
COC(=O)[C@H](CO)N1C(=O)[C@@H]2[C@H](C1=O)C1C=C[C@H]2C1,/,.,.,.,.,.
O=C1OCCC1Sc1nc2ccccc2c(=O)n1Cc1ccc(F)cc1 (configuration not stated),25µM,.,.,?,?,.
COC(=O)CCC(=O)OC1(C)C(=O)C2=CN(c3ccccc3)C(c3ccc(OC)cc3)=CC2=C(Br)C1=O (configuration not stated),/,.,.,.,?,.
O=C(CCc1nc2ccccc2c(=O)[nH]1)N1CCCc2ccccc21,/,.,.[11.6 µM],50µM,.,.
CCN(CC(=O)NC(C)(C)C)Cc1cc(=O)n2c(-c3ccccc3)csc2n1,?,.,.,?,45µM,.
O=C(O)c1cc(-c2ccc(/C=N/N3C(=O)C4C5C=CC(C6CC56)C4C3=O)o2)ccc1Cl (configuration not stated),40µM,.,.[11.6 µM],?,.,.
Nc1ccc(N(CCO)CCO)cc1,18µM,.,.,.,2.8µM,.
CC1(C)C(/C=C/C=C/C=C/C=C2\N(CCCCS(=O)(=O)O)c3ccc4ccccc4c3C2(C)C)=[N+](CCCCS(=O)(=O)[O-])c2ccc3ccccc3c21,/,22.4µM,44.7µM,7.08µM,12.6µM,20µM
CC(=O)OCC(=O)C1CCC2C3CC=C4CC(O)CCC4(C)C3CCC12C (configuration not stated),/,.,.,.,.,.
O=C1/C(=C\c2ccncc2)SC(=S)N1C1CCCCC1,79µM,.,.,.,.,.
O=C(O)c1ccc(Nc2nc(-c3ccc([N+](=O)[O-])cc3)nc3ccccc23)cc1,56µM,.,.[11.6 µM],?,?,?
CC(C)c1ccc(NC(=O)C2(C)Cc3ccccc3C(=O)O2)cc1 (configuration not stated),.,.,/,.,.,.
C/C(=N\NC(=O)Cc1cc(=O)[nH][nH]1)c1cccc([N+](=O)[O-])c1,.,.,.,.,7.1µM,.
Cn1cnc([N+](=O)[O-])c1S(=O)(=O)Oc1ccc(Cl)cc1,/,.,35µM,.,?,.
O=C(NCCn1cc(SCc2ccc(Br)cc2)c2ccccc21)c1cccs1,.,.,/,.,.,.
Cc1[nH]n(-c2ccccc2)c(=O)c1N=Nc1c(O)cc(S(=O)(=O)N(C)C)c2ccccc12,/,.,.,89.1µM,.,.
O=C(N/N=C/c1ccccc1)c1ccc(NC(=O)c2ccc(F)cc2)cc1,.,.,.,.,.,.
COc1ccc(N=C2NC(=O)/C(=C\c3ccco3)S2)cc1,20µM,?,?,?,39.8µM,.
O=C(CSc1ncn(-c2ccccc2)n1)Nc1nc2ccccc2s1,.,.,.,.,.,.
CC1CCC/C(=N\Nc2ccc(Cl)c(C(=O)O)c2)C1 (configuration not stated),31.6µM,?,?,8.91µM,?,.
Cc1ccc(-c2ccc(/C=N\NC(=O)c3cc4c(ccc5ccccc54)o3)o2)cc1[N+](=O)[O-],?,.,.,?,.,.

# Screening data as filed in PubChem.
